Source: PubChem
ABHD5 PLIN5 PPI: inhibitors of human ABHD5-perilipin-5 interaction | 360,000 compounds, 0.78% hits | AID 602281 | inhibition, % at 4 µM | Split G. princeps luciferase complementation, luminescence, 4 h;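 active = inhibition above the mean inhibition across every tested compound plus 3 SD, cut at about 22% in these data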;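 also: 0% = DMSO only wells and the 100% control is not disclosed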
Target sequence (Q00G26 whole entry, looked up): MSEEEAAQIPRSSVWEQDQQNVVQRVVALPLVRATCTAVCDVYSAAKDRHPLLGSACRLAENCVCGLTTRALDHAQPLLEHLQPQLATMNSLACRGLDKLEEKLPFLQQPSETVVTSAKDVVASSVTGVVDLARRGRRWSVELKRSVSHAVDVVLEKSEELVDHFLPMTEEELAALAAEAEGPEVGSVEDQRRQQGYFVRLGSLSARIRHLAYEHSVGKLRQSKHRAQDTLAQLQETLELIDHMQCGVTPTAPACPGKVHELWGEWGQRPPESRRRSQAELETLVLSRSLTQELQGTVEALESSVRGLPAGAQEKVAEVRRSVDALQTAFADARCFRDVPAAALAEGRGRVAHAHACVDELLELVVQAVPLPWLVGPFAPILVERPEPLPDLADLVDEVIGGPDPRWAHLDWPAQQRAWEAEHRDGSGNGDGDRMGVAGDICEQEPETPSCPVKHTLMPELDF
Target sequence (Q8WTS1 whole entry, looked up): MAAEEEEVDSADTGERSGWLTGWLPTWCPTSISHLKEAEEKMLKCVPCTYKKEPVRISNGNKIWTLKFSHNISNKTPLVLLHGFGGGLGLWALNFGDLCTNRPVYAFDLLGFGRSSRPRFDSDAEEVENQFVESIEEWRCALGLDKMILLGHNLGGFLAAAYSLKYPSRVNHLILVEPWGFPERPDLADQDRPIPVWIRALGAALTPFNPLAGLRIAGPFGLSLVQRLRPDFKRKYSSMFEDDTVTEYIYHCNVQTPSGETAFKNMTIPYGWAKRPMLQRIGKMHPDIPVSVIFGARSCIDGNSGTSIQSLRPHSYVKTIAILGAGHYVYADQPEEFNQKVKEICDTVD
rCAG RNA binder: molecules binding r(CAG) RNA repeats; 370,000 compounds, 1.3% hits; r(CAG) RNA repeat, TO-PRO-1 dye displacement fluorescence; AID 651821; inhibition, % at 3 µM;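 active = inhibition above the plate cutoff, the mean of all test compounds on that plate plus 3 SD, cut at about 35% in these data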;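 also: 0% = DMSO alone and 100% = 100 µM mitoxantrone as full dye displacement; higher means more dye released from RNA so lower well fluorescence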
MBD2 DNA inh: MBD2-methylated oligo binding inhibition; Q9UBB5; TR-FRET, MBD2 binding to methylated oligonucleotide; inhibition, % at 4.4 µM; 370,000 compounds, 0.31% hits; AID 686964; in the data active = inhibition above about 13%
UHRF1 MBD2 ctr: UHRF1 methyl-DNA binding inhibition. 370,000 compounds, 0.75% hits. UHRF1 binding to methylated oligo, TR-FRET. AID 687016. inhibition, % at 4.4 µM; in the data active = inhibition above about 21%;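 also: UHRF1 SRA domain binding a hemimethylated CpG hairpin DNA probe; 0% = median of test compound wells and 100% = reference inhibitor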
PRMT1 inh: inhibitors of human PRMT1; Q99873; recombinant PRMT1, activity-based probe fluorescence polarization; inhibition, % at 2.79 µM; 370,000 compounds, 1.3% hits; AID 652257;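 active = inhibition above about 21% made by adding two undisclosed values, limit read from the data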
LEDGF integ inh: blocks HIV-1 LEDGF/p75-dependent DNA integration. TR-FRET IN-LEDGF/p75 DNA integration, Eu/Cy5. inhibition, % at 3.7 µM. 370,000 compounds, 0.64% hits. AID 743269;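 active = inhibition above the screen-wide mean plus 3 SD, cut at about 13% in these data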;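 also: signal is the Cy5 over europium emission ratio at 671 and 618 nm; 0% = plate median of compound wells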
PRMT1 inh conf: confirmation of human PRMT1 inhibitors; shares compounds with PRMT1 inh; recombinant His-PRMT1, activity-based probe fluorescence polarization; inhibition, % at 2.79 µM; 3,300 compounds, 42% hits; AID 687036;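 active = mean inhibition across replicates above the hit cutoff derived for the earlier primary screen, cut at about 22% in these data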
* marks the source's active call; other numbers are inactive results; nt = no result shown. Compounds with a hit are over-represented: about 4.1% of the library has one in this group of screens.

SMILES	ABHD5 PLIN5 PPI	rCAG RNA binder	MBD2 DNA inh	UHRF1 MBD2 ctr	PRMT1 inh	LEDGF integ inh	PRMT1 inh conf
CN1c2ccccc2Sc2cc(N)ccc21	15	5	3	0	29*	-3	11
COc1ccc(N2C(=O)CC(N3CCCC4CCCCC43)C2=O)cc1 (centres undefined)	8	1	-2	0	53*	-1	3
Cc1ccc(NC(=O)CC2SC3=NCCCN3C2=O)c(C)c1 (centres undefined)	-7	11	2	-1	44*	-5	40*
COC(=O)C1CN(CCc2ccccc2)CCS(=O)(=O)N1Cc1ccccc1F (centres undefined)	nt	-2	-2	-1	-10	4	nt
S=C(CN1CCCC1=S)N1CCOCC1	1	-1	-8	2	-3	2	nt
Cc1ccccc1N1CCN(C2=Nc3ccccc3Sc3ccccc32)CC1	nt	6	3	-1	1	0	nt
O=C(NC1CCN(Cc2ccccc2)CC1)c1ccccc1	-1	-1	-4	-1	0	-2	nt
O=c1c2ccccc2sn1-c1cc(S(=O)(=O)N2CCOCC2)ccc1N1CCCC1	13	4	-5	1	88*	-5	80*
Cc1ccc(C)c(C(=O)CSc2n[nH]c(C)n2)c1	-6	-3	5	0	26*	2	47*
CCOC(=S)SCC(=O)Nc1nc(C)c(C)s1	0	1	-2	4	50*	-8	39*
CC1(C)Cc2[nH]c(=S)c(C#N)cc2CO1	1	3	0	-1	41*	-1	24*
O=C(O)CCCCN1C(=O)C=CC1=O	nt	1	-2	0	77*	7	95*
Cn1c(SCC(=O)NCC2CCCO2)nc2scc(-c3ccccc3)c2c1=O (centres undefined)	-7	6	5	-2	-2	0	nt
COc1ccccc1OCC(=O)Sc1ccc(C)cc1	-8	-7	7	3	39*	-1	79*
S=c1[nH]c2cc(Cl)ccc2s1	-5	-1	6	3	47*	1	7
NS(=O)(=O)c1cccc2c1c([N+](=O)[O-])cc1nc(O)c(O)nc12	4	6	-12	-5	26*	-3	27*
CCOC(=O)Nc1sc2c(c1C(=O)OCC)CCC2	2	5	-5	-1	1	-3	nt
Clc1ccc(-c2nnc3n2N=C(c2ccc(-c4ccccc4)cc2)CS3)c(Cl)c1	nt	5	3	-3	0	0	nt
COc1cccc2c(SCC(=O)N/N=C/c3ccccc3)cc(C)nc12	-9	3	-3	-7	47*	5	-3
Cc1ccc(OCCC(=O)OCC(=O)Nc2ccc3c(c2)OCCO3)cc1	2	-5	0	4	32*	-7	9
CCOC(=O)C1=C(C(=O)OCC)C2N(Cc3ccc(C#N)cc3)c3ccccc3[C@@]23C[C@@H](C(=O)OC)N(S(=O)(=O)c2ccc(C#N)cc2)C3=N1 (some centres undefined)	nt	14	3	-2	1	0	nt
COc1ccc(-n2c(C)ccc2-c2ccccc2)cn1	1	-24	3	2	56*	-5	14
Cc1ccc2nc(-c3ccco3)c(Cc3ccccc3C(F)(F)F)n2c1	nt	10	10	16	33*	1	19
COc1ccc(CN2C(=O)c3ccnn3CC2(C)c2nnnn2-c2c(C)cccc2C)cc1 (centres undefined)	nt	3	-6	-2	1	4	nt
O=C(COc1ccc([N+](=O)[O-])cc1)Nc1ccc(C(=O)Nc2ccccc2C(=O)O)cc1	2	18	3	-1	3	0	nt
SMILES	ABHD5 PLIN5 PPI	rCAG RNA binder	MBD2 DNA inh	UHRF1 MBD2 ctr	PRMT1 inh	LEDGF integ inh	PRMT1 inh conf
CCOC(=O)NC[C@@]1(C(=O)OC)CC(=O)N(C)[C@@H]1c1ccccc1	nt	-2	0	1	1	-2	nt
C#CCCC(=O)O[C@H]1CCC[C@@]2(C(=O)N(Cc3ccccc3)c3ccccc32)[C@H]1NC(=O)CCc1ccccc1	nt	3	0	-2	3	5	nt
COc1ccc(NCc2nnc(SCC(=O)Nc3cccc(C)c3)o2)cc1	-15	18	-5	-2	37*	2	29*
CO[C@@]1(NC(=O)Cc2cccs2)C(=O)N2C(C(=O)O)=C(COC(N)=O)CS[C@@H]21	-1	10	-6	2	15	0	nt
CC(=O)C1=CCN(C)CC1	nt	2	3	-2	0	-2	nt
C[n+]1cc(C(O)(c2ccccc2)c2ccccc2)n2ccccc21	nt	nt	4	1	0	-1	nt
C/C(=N/Nc1ccnc2cc(Cl)ccc12)c1ccc(N)cc1	-1	12	-5	-4	3	0	nt
Cc1ccc(Cl)cc1N1C(=O)CC(Sc2ncccn2)C1=O (centres undefined)	-5	3	-5	1	32*	5	0
CCN(CC)c1ccc2cc(-c3nnc(-c4ccccc4)o3)c(=O)oc2c1	1	-42	0	-12	10	1	nt
COc1ccc(C(=O)/C=C/C(=O)N(CC(=O)NC2CCCCC2)Cc2cccs2)c(O)c1	70*	4	-1	5	38*	1	65*
Cc1cccc(NC(=O)C2CCN(c3nnc(-n4cccc4)s3)CC2)c1C	nt	9	4	1	-4	4	nt
Cc1ccc(-n2c(SCC(=O)O)nc3sc4c(c3c2=O)CCCC4)cc1	-2	25	0	2	1	0	nt
COCCN=C1Sc2nc3c(C)cccc3cc2CN1Cc1ccco1	16	18	1	-1	29*	2	15
Oc1ccc(N2CCN(CC(O)c3ccccc3)CC2)cc1 (centres undefined)	7	4	-1	-3	28*	0	6
CC1(c2nnnn2-c2ccc3c(c2)OCCO3)CCC(=O)N1CCCN1CCOCC1 (centres undefined)	-1	2	3	1	-2	-2	nt
O=[N+]([O-])c1ccccc1-c1ccc(C(=S)N2CCCC2)o1	-35	12	-4	-2	39*	10	8
Cc1ccc2c(c1)Sc1c(ccc3ccccc13)N2	-4	18	-1	0	26*	5	3
